Our source for the z-score and composite z-score values is PubChem BioAssay.

Assay [1] can be described thus: compound effects on lung adenocarcinoma cell viability – A549, calcein-AM fluorescence, 48 h, basal, profiling panel (AID 1162). Note: test concentration not given here. The following applies: higher = more signal.
A short description of assay [2]: compound effects on differentiated 3T3-L1 adipocyte viability – cell-based, 3T3-L1 adipocytes, calcein-AM fluorescence, 48 h, basal, profiling panel (AID 1163). Note: test concentration not given here. The following applies: 3T3-L1 adipocytes viability, higher = more signal.
Assay [3] in a line: compound effects on hepatocellular carcinoma cell viability – HepG2, calcein-AM fluorescence, 48 h, basal, profiling panel (AID 1164). Note: test concentration not given here. The note with it: higher = more signal.
A short description of assay [4]: compound effects on multiple myeloma cell viability – MM1S, calcein-AM fluorescence, 48 h, basal, profiling panel (AID 1165).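 Note: viability of MM1S multiple myeloma cells under basal unstimulated conditions; test concentration not given here.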 The note with it: higher = more signal.
The nature of assay [5]: calcein-AM signal in unstimulated myeloma cells – cell-based, calcein-AM fluorescence, 48 h, PK04 Diversity Set, profiling panel (AID 1166).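 Note: cells grown under basal conditions without added stimulus; test concentration not given here.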 The note with it: RPMI8226 myeloma viability, higher = more signal.
Assay [6] is described as follows: JC-1 mitochondrial signal, unstimulated HepG2 cells – cell-based, JC-1 fluorescence, 24 h, 100 nL compound, profiling panel (AID 1167). Note: test concentration not given here. The following applies: HepG2 mitochondrial potential, higher = more signal.
The nature of assay [7]: JC-1 mitochondrial signal, unstimulated adipocytes – cell-based, JC-1 fluorescence, 3T3-L1 adipocytes, 24 h, 100 nL compound, profiling panel (AID 1168). Note: test concentration not given here. The note with it: JC-1 mitochondrial fluorescence, higher = more signal, called active from +8 up or from −8 down.
The nature of assay [8]: JC-1 mitochondrial signal, unstimulated myeloma cells – cell-based, JC-1 fluorescence, RPMI8226, 24 h, 100 nL compound, profiling panel (AID 1169). Note: test concentration not given here. The following applies: JC-1 mitochondrial potential fluorescence, higher = more signal.
The nature of assay [9]: JC-1 mitochondrial signal, unstimulated MM1S myeloma – cell-based, JC-1 fluorescence, 24 h, 100 nL compound, profiling panel (AID 1170). Note: test concentration not given here. The following applies: MM1S mitochondrial potential, higher = more signal.
Assay [10] is described as follows: resazurin metabolic signal in A549 cells – cell-based, resazurin fluorescence, 24 h, PK04 Diversity Set, profiling panel (AID 1171). Note: test concentration not given here. The following applies: A549 viability, higher = more signal, called active from +8 up or from −8 down. For orientation: Resazurin is reduced to fluorescent resorufin, in cell work by metabolically active cells.
The nature of assay [11]: resazurin metabolic signal in HepG2 cells – cell-based, resazurin fluorescence, 24 h, PK04 Diversity Set, profiling panel (AID 1172). Note: test concentration not given here. The note with it: HepG2 viability, higher = more signal.
Assay [12] can be described thus: budding yeast growth changes without added modifier – OD600, strain BY4716, 24 h, basal condition, primary screen (AID 1173). The note with it: S. cerevisiae BY4716 growth, OD600, 24 h; higher = more signal, called active from +8 up or from −8 down.
The nature of assay [13]: viability profiling in MM1S myeloma cells – cell-based, resazurin fluorescence, basal, 24 h, PK04 Diversity Set, profiling panel (AID 1174). Note: test concentration not given here. The following applies: higher = more signal, called active from +8 up or from −8 down.
The target in assay [14] is Dihydroorotate dehydrogenase (quinone), mitochondrial (Plasmodium falciparum (isolate 3D7)) (UniProt Q08210). Kind of assay: inhibition of P. falciparum DHODH – biochemical, C-terminal His tag, absorbance 600 nm, primary screen (AID 1175).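 Note: recombinant parasite enzyme with a five histidine tag at its C terminus; test concentration not given here.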 The note with it: PfDHODH enzyme, DCIP absorbance 600 nm; higher = more signal, called active from +8 up or from −8 down.
Assay [15] in a line: inhibition of PAO1 biofilm formation – strain PAO1, LB-PBS medium, absorbance 600 nm, primary screen (AID 1176). Note: test concentration not given here. The note with it: P. aeruginosa PAO1 growth/biofilm, A600, 12 h; higher = more signal.
Assay [16] in a line: growth modulation of vineyard yeast isolate – strain RM11-1a, OD600, basal, 24 h, primary screen (AID 1177).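 Note: cultures grown under basal conditions with no added stressor; test concentration not given here.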 The following applies: S. cerevisiae RM11-1a growth, OD600, 24 h; higher = more signal, called active from +8 up or from −8 down.
A short description of assay [17]: growth of efflux-deficient E. coli DRC39 – strain DRC39, OD650, 24 h, E. coli filamentation inducers, primary screen (AID 1178).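 Note: growth measured as culture turbidity by optical density at 650 nm; test concentration not given here.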 The following applies: E. coli DRC39 acrAB, higher = more signal, called active from +8 up or from −8 down.
A short description of assay [18]: growth of efflux-deficient E. coli DRC39 – strain DRC39, OD650, 48 h, E. coli filamentation inducers, primary screen (AID 1179).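 Note: screen aims at cell division blockers that make cells filament.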 The note with it: E. coli DRC39 delta-acrAB growth, higher = more signal, called active from +8 up or from −8 down.
A short description of assay [19]: viability profiling in RPMI8226 myeloma cells – cell-based, resazurin fluorescence, basal, 24 h, PK04 Diversity Set, profiling panel (AID 1180).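 Note: RPMI8826 multiple myeloma cell line at 5000 cells per well; test concentration not given here.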 The note with it: higher = more signal.
The target in assay [20] is E3 ubiquitin-protein ligase XIAP (Homo sapiens) (UniProt P98170). Kind of assay: small molecules binding XIAP protein – biophysical, small-molecule microarray, fluorescence 635 nm, primary screen (AID 1181).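 Note: score merges 667 nm emission and signal to noise over triplicate slides.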 The following applies: higher = more signal.

The source made the active and inactive calls. Unless noted, the rule behind the calls is not given here.

Sequence of E3 ubiquitin-protein ligase XIAP (Homo sapiens) (P98170 whole entry, looked up): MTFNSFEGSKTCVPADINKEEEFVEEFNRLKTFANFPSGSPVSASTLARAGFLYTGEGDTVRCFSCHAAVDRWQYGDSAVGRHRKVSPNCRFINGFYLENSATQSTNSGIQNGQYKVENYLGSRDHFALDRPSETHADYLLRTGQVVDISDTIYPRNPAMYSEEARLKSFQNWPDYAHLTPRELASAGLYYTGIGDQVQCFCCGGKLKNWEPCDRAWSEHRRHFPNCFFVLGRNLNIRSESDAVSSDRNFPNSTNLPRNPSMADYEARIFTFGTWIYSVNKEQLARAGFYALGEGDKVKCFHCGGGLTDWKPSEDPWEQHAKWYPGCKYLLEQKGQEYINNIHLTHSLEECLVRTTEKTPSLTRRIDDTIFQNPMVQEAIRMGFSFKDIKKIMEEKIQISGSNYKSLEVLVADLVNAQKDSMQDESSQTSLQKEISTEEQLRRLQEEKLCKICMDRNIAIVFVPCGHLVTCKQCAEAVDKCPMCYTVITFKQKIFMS
Sequence of Dihydroorotate dehydrogenase (quinone), mitochondrial (Plasmodium falciparum (isolate 3D7)) (Q08210 whole entry, looked up): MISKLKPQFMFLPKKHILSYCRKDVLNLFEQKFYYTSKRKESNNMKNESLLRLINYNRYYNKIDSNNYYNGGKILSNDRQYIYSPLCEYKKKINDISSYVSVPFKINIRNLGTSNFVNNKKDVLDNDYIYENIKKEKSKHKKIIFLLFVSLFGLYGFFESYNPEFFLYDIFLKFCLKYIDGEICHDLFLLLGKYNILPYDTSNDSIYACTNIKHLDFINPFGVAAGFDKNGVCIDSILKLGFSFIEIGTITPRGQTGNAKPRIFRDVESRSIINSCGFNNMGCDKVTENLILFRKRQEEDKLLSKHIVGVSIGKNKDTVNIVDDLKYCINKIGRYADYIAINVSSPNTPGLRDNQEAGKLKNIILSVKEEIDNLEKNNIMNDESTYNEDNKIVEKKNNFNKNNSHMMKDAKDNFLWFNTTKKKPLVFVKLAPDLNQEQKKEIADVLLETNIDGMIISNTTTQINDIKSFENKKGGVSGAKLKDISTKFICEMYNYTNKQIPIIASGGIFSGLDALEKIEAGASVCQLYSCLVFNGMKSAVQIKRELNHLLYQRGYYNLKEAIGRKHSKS

In the case of `CC(=O)NCCCC[C@@H]1NC(=O)[C@@H]2C[C@H](C(=O)NCCCCCC[N+](C)(C)C)[C@H](c3ccc(O)cc3)N2C1=O`, the z-score in assay [1] was 0.131; in assay [2] it was -0.348; in [3] it was -0.611; in assay [4], 0.258; in [5], -0.539; in [6], -1.33. The z-score in assay [7] was 0.164 (inactive); in assay [8], 0.169; in [9] it was -0.5; in assay [10] it was -0.557 (inactive); in assay [11], -0.793; in [12], 0.857 (inactive). Besides, the z-score in [13] was -0.471 (inactive); in assay [15], -0.807 (inactive); in [16], 0.0885 (inactive); in assay [17], -0.241 (inactive); in assay [18], -0.229 (inactive); in [19], -0.854. The results for the composite z-score in assay [14] and in assay [20] were -1.24 (inactive) and 0.123, respectively.

Take `CCOC(=O)C[C@H]1[C@H](OC(=O)c2cc3ccccc3oc2=O)[C@@H](NC(=O)C2CCCCC2)c2cc(OCCCO)ccc2N1C(=O)Cc1ccc(OC)cc1`: the z-score in assay [1] was -0.266; in [2], 0.535; in assay [3], 0.391; in assay [4] it was 0.254; in [5] it was 0.0583; in [6], 0.38. Also, the z-score in assay [7] is -0.229 (inactive); in [8], 0.0411; in [9] it was 0.185; in assay [10], -0.545 (inactive); in assay [11], -0.715; in [12], 0.0323 (inactive). Further, the z-score is -0.176 (inactive) in assay [13]; -0.234 (inactive) in assay [15]; -0.0196 (inactive) in [16]; -0.825 (inactive) in [17]; -1.1 (inactive) in assay [18]; -0.986 in [19]. The values for the composite z-score in assay [14] and in assay [20] were 0.427 (inactive) and 0.214, respectively.

On to `COc1ccc(NN2C(C(O)c3cc(C(F)(F)F)cc(C(F)(F)F)c3)C=CC3C(=O)N(C4CCCCC4)C(=O)C32)cc1` (stereo not given), for which the z-score in assay [1] was -0.557; in assay [2] it was -0.826; in assay [3] it was 0.837; in assay [4], -0.167; in assay [5] it was -1.31; in assay [6], -1.68. The z-score is 0.0313 (inactive) in [7]; 0.139 in assay [8]; -1.14 in assay [9]; -0.35 (inactive) in assay [10]; 0.392 in [11]; 0.275 (inactive) in assay [12]. Moreover, the z-score in assay [13] was 0.0147 (inactive); in [15], 1.21 (inactive); in assay [16], -0.0874 (inactive); in assay [17], -0.587 (inactive); in [18] it was 0.372 (inactive); in [19] it was 0.283. Further, the composite z-score in [14] is -0.0132 (inactive); in assay [20] it was -0.0669.

In the case of `CC(C)C[C@@H]1NC(=O)[C@H]2C[C@@H](C(=O)NCCCCCCNC(=O)CS)[C@@H](c3ccc(O)cc3)N2C1=O`, the z-score in [1] was -0.889; in [2], 0.197; in assay [3], -0.301; in [4] it was -0.397; in [5], 0.266; in assay [6], -1.74. Besides, the z-score is 0.193 (inactive) in assay [7]; 0.486 in assay [8]; -5.59e-05 in assay [9]; 0.0225 (inactive) in assay [10]; 0.102 in assay [11]; 0.153 (inactive) in assay [12]. In addition, the z-score in assay [13] is 0.0815 (inactive); in assay [15], 0.932 (inactive); in [16], 0.088 (inactive); in assay [17], 0.236 (inactive); in assay [18], -0.0073 (inactive); in assay [19] it was -0.596. Besides, the composite z-score in [14] was 0.31 (inactive); in [20], 0.101.

Take `CC(c1ccccc1)C(O)C1C=CC2C(=O)N(c3ccccc3)C(=O)C2N1Nc1ccc(C#N)cc1` (stereo not given): the z-score in assay [1] was 1.71; in assay [2], -0.582; in assay [3], 1.49; in assay [4], 0.401; in assay [5] it was -0.0442; in assay [6], -0.372. For the same molecule, the z-score in [7] was 0.0393 (inactive); in [8], -0.0416; in assay [9], 0.222; in assay [10] it was 0.413 (inactive); in [11], 0.142; in assay [12] it was -0.0091 (inactive). For the same molecule, the z-score in [13] was -1.24 (inactive); in [15], 0.695 (inactive); in assay [16], -0.977 (inactive); in assay [17] it was 1.07 (inactive); in assay [18], 1.83 (inactive); in [19], -0.008. Moreover, the composite z-score in [14] was -0.0432 (inactive); in [20] it was 0.332.

With `CC(C)CNC(=O)[C@@H]1c2ccccc2C(=O)N(Cc2ccccc2Cl)[C@H]1c1ccc(CO)cc1`, the z-score in [1] is -0.103; in assay [2] it was 0.187; in assay [3] it was -0.228; in assay [4] it was -0.242; in assay [5] it was -0.183; in assay [6] it was 1.01. The z-score in assay [7] was -0.0284 (inactive); in assay [8], 0.13; in [9] it was 0.438; in assay [10], 0.914 (inactive); in [11], 0.611; in [12] it was -0.161 (inactive). Also, the z-score in assay [13] is 0.552 (inactive); in [15] it was 0.0435 (inactive); in assay [16], -0.239 (inactive); in assay [17] it was 0.219 (inactive); in [18], 0.303 (inactive); in assay [19], 0.943. For the same molecule, the composite z-score in assay [14] is -0.0116 (inactive); in assay [20], 0.199.

For `COC(=O)[C@H](Cc1ccc(O)cc1)N1CC2=CCCC=C[C@@H]2[C@H]1[C@H](O)Cc1ccccc1`, the z-score is 0.852 in assay [1]; 0.308 in [2]; -0.231 in [3]; -3.12 in assay [4]; -0.833 in [5]; -1.68 in assay [6]. In addition, the z-score was -0.501 (inactive) in [7]; -0.521 in assay [8]; -1.58 in [9]; 0.481 (inactive) in [10]; 0.969 in [11]; -2.95 (inactive) in [12]. Moreover, the z-score in assay [13] was 0.658 (inactive); in [15], 0.106 (inactive); in assay [16] it was -0.889 (inactive); in assay [17] it was 1.34 (inactive); in [18] it was 1.34 (inactive); in assay [19] it was 0.601. Further, the composite z-score is -0.574 (inactive) in assay [14] and -0.219 in [20].

Consider `CC(C)(C)OC(=O)CC[C@]1(C(=O)N2CCOCC2)N=C(c2ccc(OCCCO)cc2)O[C@H]1c1ccccc1CN=[N+]=[N-]`, for which the z-score in [1] was -0.385; in [2], 0.0723; in assay [3] it was 0.209; in assay [4], -0.411; in [5] it was -0.563; in assay [6], 0.432. Moreover, the z-score in assay [7] was -0.0219 (inactive); in assay [8], -0.166; in assay [9] it was -0.324; in assay [10] it was 0.734 (inactive); in assay [11], 0.125; in assay [12], -0.0255 (inactive). Further, the z-score in assay [13] is -0.362 (inactive); in assay [15], 1.78 (inactive); in [16], -0.459 (inactive); in assay [17], 0.565 (inactive); in assay [18] it was 0.088 (inactive); in assay [19], 0.0933. For the same molecule, the values for the composite z-score in assay [14] and in assay [20] were -0.0668 (inactive) and 0.0159, respectively.
